This experiment is described as follows: viability loss with induced miR-34 in A549 – imaging, A549 dox-inducible miR-34, nuclei and caspase counts, primary screen (AID 1347080). Further: test concentration not given here. Conditions: A549 miR-34 inducible, Hoechst nuclei count, 48 h.
Setting [1] is: stronger effect = lower value, cell number ratio, induced over uninduced.
The mark [2] stands for this setting: measured here: relative caspase fold change +Dox/-Dox.
The mark [3] stands for this setting: measured here: total cells with miR-34 induction, stronger effect = lower value.
Setting [4] is: measured here: total cells without miR-34 induction.

Values joined by “and” are separate entries in the source; they are usually repeats but may differ in a detail not shown here. Equal entries are not always repeated. Active and inactive are the calls of the source.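 How the source made its calls: active means compounds whose cell count with miR-34 switched on is under 0.7 times the count with it off; inactive means the rest.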

`C#CCCCCCCCCCNC(=O)Oc1cccc(-c2cccc(C(N)=O)c2)c1`: the fold change is, setting by setting: under setting [1], 0.97 (inactive); under setting [2], 1.13. Further, the cell count was 5690 under setting [3] and 5860 under setting [4].
Taken in the same sequence, the figures for `CCCCCCCCCCCCCCCCOC[C@H](COP(=O)([O-])OCC[N+](C)(C)C)OCC` were 0.91 (inactive), 1.05, 5080 and 5580.
For `CCCCCCCCCC(=O)NC(CN1CCOCC1)C(O)c1ccccc1` (stereo not drawn), in that order: 1.03 (inactive), 0.968, 5830 and 5670.
Taken in the same sequence, the figures for `O=C1OC[C@@H](Cc2cccc(O)c2)[C@@H]1Cc1cccc(O)c1` were 0.923 (inactive), 1.92, 5590 and 6060.
With `CCCCCCCCCCCCCCCCCCCC(=O)NCCO`, the fold change is, setting by setting: under setting [1], 1.07 (inactive); under setting [2], 0.773. Besides, the cell count runs as follows: under setting [3], 6530; under setting [4], 6100.
Taken in the same sequence, the figures for `C[C@@H]1CC[C@H]2[C@@H](C)C(O)O[C@@H]3OC4(C)CC[C@@H]1[C@]32OO4` (stereo partly drawn) were 0.843 (inactive), 0.767, 3740 and 4440.
Regarding `CN(C)CCCCCCOc1ccc(-n2ccnc2)cc1`, the fold change was 1.01 (inactive) under setting [1]; 0.915 and 0.806 under setting [2]. The cell count is 5270 and 6380 under setting [3]; 5240 and 6330 under setting [4].
Consider `CCCC/C=C\CCCCCCCC(=O)OC`, for which the fold change under setting [1] was 1.02 (inactive) and the fold change under setting [2] was determined as 0.704. In addition, the cell count was determined as 5700 under setting [3] and 5570 under setting [4].
Taken in the same sequence, the figures for `CCCCC[C@H]1/C=C/[C@@H]2[C@@H](C/C=C\CCCC(=O)O1)[C@@H](O)C[C@H]2O` were 0.933 (inactive), 1, 4270 and 4580.
For `Cc1c(C(=O)c2ccccc2)c(N)c(-c2ccccc2)n1Cc1ccc(Cl)cc1`, in that order: 0.936 (inactive), 1.39, 5890 and 6290.
Turning to `CCCCCCCCCCCCCCCCOC[C@@H](CO)SC(C)=O`, the fold change is 1.02 (inactive) under setting [1] and 0.6 under setting [2]. In addition, the cell count was determined as 5400 under setting [3] and 5270 under setting [4].
For `O=C(O)CCCCCCCCCCCNC(=O)NC1CCCCC1`, in that order: 0.963 (inactive), 0.896, 5580 and 5790.
In the case of `CCCCC[C@H](O)/C=C/[C@@H]1[C@@H](C/C=C\CCCC(=O)OC(C)C)[C@@H](O)C[C@H]1O`, the fold change was 0.994 (inactive) under setting [1] and 1.14 under setting [2]. This compound also displayed a cell count under setting [3] of 5380 and a cell count under setting [4] of 5420.
Taken in the same sequence, the figures for `COC(=O)CCCCCC[C@@H]1[C@@H](CC[C@@H](O)CSc2ccccc2F)[C@H](O)C[C@@H]1O` were 0.962 (inactive), 2.89, 5920 and 6150.
`O=C(O)CCC/C=C\C[C@H]1[C@@H](/C=C/[C@@H](O)CCc2ccccc2)[C@H](O)C[C@@H]1O`: the fold change is 0.9 (inactive) under setting [1] and 0.837 under setting [2]. Moreover, the cell count is, setting by setting: under setting [3], 5490; under setting [4], 6100.
For `CCCCNC(=O)NS(=O)(=O)c1ccc(CO)cc1`, in that order: 1.05 (inactive), 0.775, 5120 and 4890.
Taken in the same sequence, the figures for `COc1ccc2cc(CC(=O)O)ccc2c1` were 0.964 (inactive), 1.2, 5630 and 5840.
Taken in the same sequence, the figures for `CC(C)OC(=O)CCC/C=C\C[C@H]1C(=O)C[C@@H](O)[C@@H]1/C=C/[C@@H](O)COc1cccc(C(F)(F)F)c1` were 0.919 (inactive), 1.4, 5960 and 6490.
Take `CCCCC[C@H](O)/C=C/[C@@H]1[C@@H](C/C=C/CCCC(=O)O)[C@@H](O)C[C@H]1O`: the fold change was 0.9 (inactive) and 0.944 (inactive) under setting [1]; 1.55 and 0.855 under setting [2]. The cell count under setting [3] was 5350 and 5640; the cell count under setting [4] was 5940 and 5970.
Take `O=C(O)CCC/C=C\C[C@H]1[C@@H](/C=C/[C@@H](O)CCc2ccccc2)[C@H](O)C[C@H]1O`: the fold change by setting is: under setting [1], 0.969 (inactive); under setting [2], 0.334. Moreover, the cell count was 5150 under setting [3] and 5310 under setting [4].
For `O=C(O)CCC/C=C\C[C@@H]1C(=O)C[C@@H](O)[C@@H]1/C=C/[C@@H](O)CCc1ccccc1`, in that order: 0.867 (inactive), 0.324, 5200 and 6000.
`CCCCC[C@H](O)/C=C/[C@@H]1[C@@H](C/C=C\CCCC(=O)N(CC)CC)[C@@H](O)C[C@H]1O`: the fold change is, setting by setting: under setting [1], 0.98 (inactive); under setting [2], 0.858. Moreover, the cell count under setting [3] amounted to 5500 and the cell count under setting [4] worked out at 5610.
Taken in the same sequence, the figures for `CCCCCCCCCCCCCCCCOC[C@H](COP(=O)([O-])OCC[N+](C)(C)C)OC(=O)CCCCCCCC(=O)O` were 0.862 (inactive), 0.772, 4600 and 5340.
For the compound `NC(=NCC[C@H](N)C(=O)O)NO`, the fold change is, setting by setting: under setting [1], 0.915 (inactive); under setting [2], 0.994. In addition, the cell count was determined as 4720 under setting [3] and 5160 under setting [4].
For `CCCCC[C@H](O)/C=C/[C@@H]1[C@@H](C/C=C\CCCC(=O)OC)[C@@H](O)C[C@H]1O`, in that order: 0.963 (inactive), 1.19, 5860 and 6080.
Taken in the same sequence, the figures for `CCCCCC(=O)CC[C@@H]1[C@@H](CCCCCCC(=O)O)[C@@H](O)C[C@H]1O` were 0.953 (inactive), 1.23, 6140 and 6450.
Taken in the same sequence, the figures for `CCCCCCCCCCCCCCCC(=O)OC` were 0.995 (inactive), 0.98, 5710 and 5750.
As for `CCCCC[C@H](O)/C=C/[C@H]1[C@H](O)CC(=O)[C@@H]1C/C=C/CCCC(=O)O`, the fold change is 0.972 (inactive) under setting [1] and 1.22 under setting [2]. Besides, the cell count runs as follows: under setting [3], 5510; under setting [4], 5670.
Taken in the same sequence, the figures for `C[C@H](CCCO)[C@H]1CC[C@H]2[C@@H]3[C@H](O)C[C@H]4CC(=O)CC[C@]4(C)[C@H]3C[C@H](O)[C@]12C` were 0.847 (inactive), 0.203, 4760 and 5610.
Taken in the same sequence, the figures for `[C-]#[N+]c1cc(-c2ccncc2)c(C)[nH]c1=O` were 0.91 (inactive), 1.32, 5870 and 6450.
Taken in the same sequence, the figures for `CCCCC/C=C\C/C=C\CC/C=C\CCCC(=O)OCC` were 1.04 (inactive), 1.09, 5570 and 5390.
Regarding `C[C@H](CCCO)[C@H]1CC[C@H]2[C@@H]3[C@H](O)C[C@H]4C[C@H](O)CC[C@]4(C)[C@H]3C[C@H](O)[C@]12C`, the fold change is, setting by setting: under setting [1], 0.949 (inactive); under setting [2], 1.07. Also, the cell count is, setting by setting: under setting [3], 5800; under setting [4], 6110.
For `CCCCC/C=C\CCCC/C=C\C/C=C\CCCC(=O)O`, in that order: 0.917 (inactive), 0.462, 5360 and 5850.
Turning to `CCCCC(C)(C)[C@H](O)/C=C/[C@H]1C=CC(=O)[C@@H]1CCCCCCC(=O)O`, the fold change under setting [1] is 1 (inactive) and the fold change under setting [2] is 1.69. In addition, the cell count turned out to be 5490 under setting [3] and 5490 under setting [4].
As for `CC(C)(CCCCCCCCCCC(C)(C)CC(=O)O)CC(=O)O`, the fold change reads like this: under setting [1], 0.985 (inactive); under setting [2], 0.985. The compound also had a cell count under setting [3] of 6090 and a cell count under setting [4] of 6180.
Consider `CCCCCCCCCCCCC(=O)N[C@H]1CCOC1=O`, for which the fold change by setting is: under setting [1], 0.915 (inactive); under setting [2], 1.35. The cell count came to 5190 under setting [3] and 5670 under setting [4].
For `CCCCCCC[C@H](O)/C=C/[C@H]1[C@H](O)CC(=O)[C@@H]1C/C=C\CCCC(=O)O`, in that order: 0.933 (inactive), 1.19, 5790 and 6200.

These data come from PubChem BioAssay.
